In PubChem BioAssay (NCI):
“And” between values parts separate entries of the source, which are not always exact repeats. Equal entries are not always repeated. The panel holds about 83,000 compounds, 20% with a hit somewhere; the sample as a whole holds those more often.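 Interpretation: 100, growth as untreated; towards 0, rising growth inhibition; 0, no net growth; 0 to -100, cell death. Compounds scoring below 10 were considered active.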 The source made the active and inactive calls.

How the values were obtained:
Test in all cases: NCI-60 one-dose screen, 48 h (100 = growth as untreated, 0 = no growth, -100 = all killed)
HCT-15 colon = settings: 10 µM
HT29 colon = settings: 10 µM
SNB-19 CNS = settings: 10 µM
U251 CNS = settings: 10 µM
PC-3 prostate = settings: 10 µM
SK-MEL-5 melanoma = settings: 10 µM
UACC-62 melanoma = test system: UACC-62 melanoma
LOX IMVI melanoma = settings: 10 µM
SK-MEL-28 melanoma = settings: 10 µM
SK-MEL-2 melanoma = settings: 10 µM
EKVX NSCLC = settings: 10 µM
SN12C renal = settings: 10 µM
UO-31 renal = settings: 10 µM
TK-10 renal = test system: TK-10 renal
ACHN renal = settings: 10 µM
CAKI-1 renal = settings: 10 µM
A498 renal = settings: 10 µM
CCRF-CEM leukemia = settings: 10 µM
SNB-75 CNS = settings: 10 µM
HL-60(TB) leukemia = settings: 10 µM

Measured: growth

O=[N+]([O-])c1ccc(Br)c([N+](=O)[O-])c1
active: UO-31 renal -18.2% | CAKI-1 renal -93.5%
inactive: HCT-15 colon 36.6% | HT29 colon 75.4% | SNB-19 CNS 101% | U251 CNS 99.1% | PC-3 prostate 91.8% | SK-MEL-5 melanoma 95.8% | UACC-62 melanoma; 10 µM unless noted 103% | LOX IMVI melanoma 13.3% | SK-MEL-28 melanoma 101% | SK-MEL-2 melanoma 96.8% | EKVX NSCLC 115% | SN12C renal 90.1% | TK-10 renal; 10 µM unless noted 102% | ACHN renal 52.6% | A498 renal 98.3% | CCRF-CEM leukemia 46.4%

O=[N+]([O-])/C=C/c1ccc(Cl)cc1[N+](=O)[O-]
inactive: SNB-75 CNS 55.4% | SNB-19 CNS 71.8% | PC-3 prostate 46.4% | SK-MEL-5 melanoma 81.4% | UACC-62 melanoma; 10 µM unless noted 73.7% | SK-MEL-28 melanoma 85% | SK-MEL-2 melanoma 102% | EKVX NSCLC 81.8% | SN12C renal 63.2% | TK-10 renal; 10 µM unless noted 75.3% | ACHN renal 30.3% | CAKI-1 renal 47.7% | A498 renal 106% | HL-60(TB) leukemia 33.9%
active: HT29 colon -91.6% | U251 CNS -39.8% | LOX IMVI melanoma -94.1% | UO-31 renal -45.7% | CCRF-CEM leukemia 8.23%

C=C1C(=O)O[C@@H]2C[C@@H](C)[C@@H]3C=CC(=O)[C@@]3(C)[C@@H](O)[C@H]12
active: HCT-15 colon -83.7% | HT29 colon -66% | SNB-75 CNS -94.8% | SNB-19 CNS -63.7% | U251 CNS -100% | PC-3 prostate -62% | SK-MEL-5 melanoma -93.5% | UACC-62 melanoma; 10 µM unless noted -61.4% | LOX IMVI melanoma -97% | SK-MEL-2 melanoma -24.4% | EKVX NSCLC -61% | SN12C renal 9.98% | UO-31 renal -94.9% | TK-10 renal; 10 µM unless noted -97.9% | ACHN renal -93.5% | CAKI-1 renal -91.6% | CCRF-CEM leukemia -42.4%

COc1ccc(/C=C\[N+](=O)[O-])cc1OC
active: LOX IMVI melanoma 2.99% and -69.2%
inactive: HT29 colon 41.3% and 24.7% | SNB-75 CNS 65.2% | SNB-19 CNS 82.5% and 63.1% | U251 CNS 56.2% and 48.6% | PC-3 prostate 68.9% and 77.1% | SK-MEL-5 melanoma 72.6% and 56.4% | UACC-62 melanoma; 10 µM unless noted 74.1% and 50% | SK-MEL-28 melanoma 50.4% | SK-MEL-2 melanoma 92% and 92.7% | EKVX NSCLC 103% and 76.3% | SN12C renal 81.4% | UO-31 renal 33.1% and 75.1% | TK-10 renal; 10 µM unless noted 85.9% and 76.5% | ACHN renal 64.4% and 79.1% | CAKI-1 renal 63.1% and 58.6% | A498 renal 92.9% and 77.8% | CCRF-CEM leukemia 70.2% and 27.2%
44.3% (inactive) and 2.41% (active): HL-60(TB) leukemia

C[C@@H]1C[C@@H]([C@H](O)CC2CC(=O)NC(=O)C2)C(=O)[C@@H](C)C1
inactive: SNB-19 CNS 10.5% | EKVX NSCLC 12.4% | CAKI-1 renal 15.9%
active: HT29 colon 3.76% | SNB-75 CNS 8.07% | U251 CNS 3.25% | PC-3 prostate 8.32% | SK-MEL-5 melanoma 0.54% | UACC-62 melanoma; 10 µM unless noted 5.43% | LOX IMVI melanoma -10.7% | SK-MEL-28 melanoma -13.1% | SK-MEL-2 melanoma -6.5% | SN12C renal -0.0682% | UO-31 renal 0.7% | TK-10 renal; 10 µM unless noted 8.46% | ACHN renal 3.19% | HL-60(TB) leukemia -3.87%

COc1cc(/C=C/[N+](=O)[O-])cc(OC)c1OC
inactive: SNB-75 CNS 18.9% | SNB-19 CNS 56.5% | U251 CNS 18.4% | SK-MEL-2 melanoma 63.6% | EKVX NSCLC 73.6% | SN12C renal 30.7% | A498 renal 47.1%
active: HCT-15 colon -9.12% | HT29 colon -27.1% | PC-3 prostate 6.51% | UACC-62 melanoma; 10 µM unless noted -26.9% | LOX IMVI melanoma -71.7% | SK-MEL-28 melanoma -7.3% | UO-31 renal -85.3% | TK-10 renal; 10 µM unless noted -11% | ACHN renal -42.2% | CAKI-1 renal -78.2% | HL-60(TB) leukemia -16.6%

COC(C(=O)C(O)C(C)O)C1Cc2cc3cc(OC4CC(OC(C)=O)C(OC5CC(O)C(OC)C(C)O5)C(C)O4)cc(O)c3c(O)c2C(=O)C1OC1CC(OC2CC(OC3CC(C)(O)C(OC(=O)C(C)C)C(C)O3)C(O)C(C)O2)C(O)C(C)O1 (centres undefined)
active: HT29 colon -2.06% | SNB-75 CNS -74% | SNB-19 CNS -4.78% | U251 CNS 8.24% | PC-3 prostate 1.13% | SK-MEL-5 melanoma -97.3% | UACC-62 melanoma; 10 µM unless noted -97% | LOX IMVI melanoma 1.99% | SK-MEL-2 melanoma -60.7% | EKVX NSCLC -16% | SN12C renal 5.41% | UO-31 renal -35.2% | ACHN renal 3.27% | HL-60(TB) leukemia -46.3% | CCRF-CEM leukemia -13.4%
inactive: HCT-15 colon 25.1% | TK-10 renal; 10 µM unless noted 20.2% | CAKI-1 renal 17.1%

CC(C)C1(NC(=O)C2CC3c4cccc5[nH]cc(c45)CC3N(C)C2)OC2(O)C3CCCN3C(=O)C(Cc3ccccc3)N2C1=O (centres undefined)
active: SNB-75 CNS -1.61%
inactive: HCT-15 colon 89.3% | HT29 colon 101% | SNB-19 CNS 102% | U251 CNS 98.8% | PC-3 prostate 81.1% | SK-MEL-5 melanoma 89.8% | UACC-62 melanoma; 10 µM unless noted 86.4% | LOX IMVI melanoma 91% | SK-MEL-2 melanoma 107% | EKVX NSCLC 98.8% | SN12C renal 99.4% | UO-31 renal 91.3% | TK-10 renal; 10 µM unless noted 123% | ACHN renal 83% | CAKI-1 renal 110% | HL-60(TB) leukemia 73.9% | CCRF-CEM leukemia 135%

COc1cc2c(c(OC)c1OC)-c1ccc(O)c(=O)cc1[C@@H](NC(C)=O)CC2
active: UACC-62 melanoma; 100 µM -41.5%
inactive: HT29 colon 29.9% | SNB-75 CNS 67.5% | SNB-19 CNS 38% | U251 CNS 24.6% | PC-3 prostate 25.2% | SK-MEL-5 melanoma 55.8% | UACC-62 melanoma; 10 µM 55.2% | LOX IMVI melanoma 44.1% | SK-MEL-28 melanoma 68.3% | SK-MEL-2 melanoma 47.9% | SN12C renal 60% | UO-31 renal 53.3% | TK-10 renal; 10 µM 64.4% | TK-10 renal; 100 µM 12.6% | ACHN renal 61.2% | CAKI-1 renal 26.6% | A498 renal 63.7% | CCRF-CEM leukemia 16.2%

NNc1ccccc1
inactive: HCT-15 colon 82.3% | HT29 colon 96.9% | SNB-75 CNS 93.2% | SNB-19 CNS 96.7% | U251 CNS 103% | SK-MEL-5 melanoma 87.9% | UACC-62 melanoma; 10 µM unless noted 40.4% | LOX IMVI melanoma 65.3% | SK-MEL-28 melanoma 107% | EKVX NSCLC 89.6% | SN12C renal 97.3% | UO-31 renal 64% | TK-10 renal; 10 µM unless noted 42.3% | ACHN renal 64.5% | CAKI-1 renal 65.4% | A498 renal 97.5% | CCRF-CEM leukemia 42.7%

Cc1cc(C(C)(C)c2ccc(O)c(C)c2)ccc1O
inactive: HCT-15 colon 93.9% | SNB-75 CNS 73.7% | SNB-19 CNS 100% | U251 CNS 86.6% | PC-3 prostate 123% | SK-MEL-5 melanoma 88% | UACC-62 melanoma; 10 µM unless noted 79.3% | LOX IMVI melanoma 85.3% | SK-MEL-28 melanoma 100% | EKVX NSCLC 85.2% | SN12C renal 89.9% | UO-31 renal 79% | TK-10 renal; 10 µM unless noted 98.9% | ACHN renal 88.7% | CAKI-1 renal 84.7% | HL-60(TB) leukemia 71.4% | CCRF-CEM leukemia 127%

CN(C)CC1(N)C(=O)NC(=O)NC1=O
inactive: HT29 colon 99.6% | SNB-75 CNS 89.7% | SNB-19 CNS 102% | U251 CNS 96.3% | PC-3 prostate 93.5% | SK-MEL-5 melanoma 95.1% | UACC-62 melanoma; 10 µM unless noted 97.5% | LOX IMVI melanoma 104% | SK-MEL-28 melanoma 95.1% | SK-MEL-2 melanoma 101% | EKVX NSCLC 103% | SN12C renal 96.8% | UO-31 renal 96.3% | TK-10 renal; 10 µM unless noted 97.9% | ACHN renal 101% | CAKI-1 renal 96.4% | A498 renal 54.9% | CCRF-CEM leukemia 99.1%

CS(=N)(=O)CCC(N)C(=O)O (centres undefined)
inactive: HT29 colon 113% | SNB-75 CNS 91% | SNB-19 CNS 102% | U251 CNS 104% | PC-3 prostate 89.8% | SK-MEL-5 melanoma 110% | UACC-62 melanoma; 10 µM unless noted 113% | LOX IMVI melanoma 103% | SK-MEL-28 melanoma 128% | SK-MEL-2 melanoma 107% | EKVX NSCLC 109% | SN12C renal 102% | UO-31 renal 95.1% | TK-10 renal; 10 µM unless noted 94.1% | ACHN renal 103% | CAKI-1 renal 83.2% | HL-60(TB) leukemia 127%

CC1CCC2(OC1)OC1C(O)C3C4CCC5CC(OC6OC(CO)C(OC7OC(CO)C(O)C(OC8OCC(O)C(O)C8O)C7OC7OC(CO)C(O)C(OC8OC(CO)C(O)C(O)C8O)C7O)C(O)C6O)C(O)CC5(C)C4CCC3(C)C1C2C (centres undefined)
inactive: UACC-62 melanoma; 10 µM 22.5%
active: HT29 colon -40.5% | SNB-75 CNS -32% | SNB-19 CNS -71.7% | U251 CNS -51.1% | PC-3 prostate -93.4% | SK-MEL-5 melanoma -62.2% | UACC-62 melanoma; 100 µM -89.7% and -92% | LOX IMVI melanoma -69.8% | SK-MEL-2 melanoma 8.3% | EKVX NSCLC -17.2% | SN12C renal -26.9% | UO-31 renal -96.8% | TK-10 renal; 10 µM -27.4% | TK-10 renal; 100 µM -99% and -94% | ACHN renal 1.57% | CAKI-1 renal -63% | HL-60(TB) leukemia -17.1% | CCRF-CEM leukemia -15.7%

NC(Cc1ccccc1)c1ccccc1 (centres undefined)
inactive: HT29 colon 106% and 95.1% | SNB-75 CNS 93.9% and 84.8% | SNB-19 CNS 105% and 99.7% | U251 CNS 103% and 102% | PC-3 prostate 84.8% and 90% | SK-MEL-5 melanoma 94.1% and 100% | UACC-62 melanoma; 10 µM unless noted 99.8% and 91.6% | LOX IMVI melanoma 92.2% and 97.5% | SK-MEL-28 melanoma 101% and 110% | SK-MEL-2 melanoma 99.8% and 101% | EKVX NSCLC 103% and 112% | SN12C renal 102% and 101% | UO-31 renal 93.6% and 69.8% | TK-10 renal; 10 µM unless noted 101% and 103% | ACHN renal 105% and 101% | CAKI-1 renal 96.5% and 102% | HL-60(TB) leukemia 102% and 107% | CCRF-CEM leukemia 110% and 90%
